What all share (test): DAPPL (digital affinity profiling via proximity ligation, sequencing); 10 mM Tris-HCl pH 7.5, 50 mM NaCl, 1 mM DTT, 4% glycerol, room temperature, 30 min; GST-TFs on glutathione beads, 16-mer random dsDNA library, 0.1% formaldehyde crosslink after washing; high values mean tight binding
In one experiment the target is T1, FEV (Homo sapiens, UniProt Q99581 1-238).
T1 sequence: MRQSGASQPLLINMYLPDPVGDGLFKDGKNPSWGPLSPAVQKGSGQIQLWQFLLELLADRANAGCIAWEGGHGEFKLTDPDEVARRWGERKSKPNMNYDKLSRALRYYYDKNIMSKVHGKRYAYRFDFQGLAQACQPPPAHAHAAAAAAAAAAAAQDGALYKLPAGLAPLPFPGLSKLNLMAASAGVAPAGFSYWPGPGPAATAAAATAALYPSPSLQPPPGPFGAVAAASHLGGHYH
The note with it: protein: recombinant; tags: N-terminal GST; dsDNA, one strand shown. The gist of the method: (§1)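 Beads coated with glutathione captured GST-fused human transcription factors that had been expressed in yeast, and the factors were then given DNA barcodes and pooled with a tag-only sample. The pools were incubated with 200 nmole of a random double-stranded 16-mer DNA library in Tris/NaCl/DTT/glycerol buffer for 30 min at room temperature, washed, crosslinked with 0.1% formaldehyde and proximity-ligated with BsaI/T4 ligase at 37 °C for 1 h. PCR amplification and Illumina NextSeq500 sequencing came last. Binding signal is each hexamer's read frequency for a factor divided by its frequency for the tag-only sample.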

In another experiment the target is ETV5 (Homo sapiens, UniProt P41161 1-510). The note with it: protein: recombinant; tags: N-terminal GST; dsDNA, one strand shown. In a few lines: as §1
Sequence of ETV5 (P41161 whole entry): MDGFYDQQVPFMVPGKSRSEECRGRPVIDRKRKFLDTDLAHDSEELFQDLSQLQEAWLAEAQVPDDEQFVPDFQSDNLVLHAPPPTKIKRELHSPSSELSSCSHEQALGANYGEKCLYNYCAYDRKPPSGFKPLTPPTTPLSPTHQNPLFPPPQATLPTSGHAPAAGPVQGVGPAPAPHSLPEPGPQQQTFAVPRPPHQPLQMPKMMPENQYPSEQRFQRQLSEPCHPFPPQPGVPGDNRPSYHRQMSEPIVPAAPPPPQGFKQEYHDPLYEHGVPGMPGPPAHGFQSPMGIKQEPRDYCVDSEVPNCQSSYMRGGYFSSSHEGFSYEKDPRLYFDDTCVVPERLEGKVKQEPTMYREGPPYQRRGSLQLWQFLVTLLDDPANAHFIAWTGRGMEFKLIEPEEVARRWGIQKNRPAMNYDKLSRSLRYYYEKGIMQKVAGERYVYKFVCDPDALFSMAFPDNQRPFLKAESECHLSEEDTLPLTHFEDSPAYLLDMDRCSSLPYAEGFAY
Another experiment addresses HSF1 (Homo sapiens, UniProt Q00613 1-529). The note with it: protein: recombinant; tags: N-terminal GST; chain copies: 3; dsDNA, one strand shown. The gist of the method:
as §1

A further experiment deals with T2, SPIC (Homo sapiens, UniProt Q8N5J4 1-248).
T2 sequence: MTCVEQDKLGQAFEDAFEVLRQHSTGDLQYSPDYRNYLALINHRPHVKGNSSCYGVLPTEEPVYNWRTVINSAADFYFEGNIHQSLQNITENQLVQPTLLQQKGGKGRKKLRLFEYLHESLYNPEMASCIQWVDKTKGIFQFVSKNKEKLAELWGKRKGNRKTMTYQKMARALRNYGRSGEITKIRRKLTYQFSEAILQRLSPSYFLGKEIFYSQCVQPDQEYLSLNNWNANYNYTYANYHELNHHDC
As to conditions: protein: recombinant; tags: N-terminal GST; dsDNA, one strand shown. The gist of the method:
as §1

The target in a further experiment is ELF4 (Homo sapiens, UniProt Q99607 1-663). As to conditions: protein: recombinant; tags: N-terminal GST; dsDNA, one strand shown. In a few lines: as §1
Sequence of ELF4 (Q99607 whole entry): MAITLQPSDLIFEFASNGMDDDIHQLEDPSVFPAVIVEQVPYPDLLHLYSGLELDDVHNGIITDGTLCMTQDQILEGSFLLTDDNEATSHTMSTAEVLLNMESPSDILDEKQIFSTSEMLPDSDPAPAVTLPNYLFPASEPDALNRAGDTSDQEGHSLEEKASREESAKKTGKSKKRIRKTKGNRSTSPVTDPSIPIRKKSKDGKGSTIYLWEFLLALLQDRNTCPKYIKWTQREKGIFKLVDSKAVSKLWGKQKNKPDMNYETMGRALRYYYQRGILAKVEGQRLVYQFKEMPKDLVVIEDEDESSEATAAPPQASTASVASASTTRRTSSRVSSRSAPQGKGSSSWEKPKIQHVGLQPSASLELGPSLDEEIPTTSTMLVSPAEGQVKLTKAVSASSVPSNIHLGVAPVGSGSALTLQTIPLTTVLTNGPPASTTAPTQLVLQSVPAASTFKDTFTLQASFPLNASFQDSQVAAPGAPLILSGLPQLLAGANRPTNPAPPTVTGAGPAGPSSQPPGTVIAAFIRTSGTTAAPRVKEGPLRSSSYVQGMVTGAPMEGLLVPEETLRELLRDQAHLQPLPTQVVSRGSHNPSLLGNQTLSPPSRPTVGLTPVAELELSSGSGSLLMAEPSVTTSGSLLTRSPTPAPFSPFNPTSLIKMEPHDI
The next experiment concerns the target T3, ELK4 (Homo sapiens, UniProt P28324-2 1-405).
T3 sequence: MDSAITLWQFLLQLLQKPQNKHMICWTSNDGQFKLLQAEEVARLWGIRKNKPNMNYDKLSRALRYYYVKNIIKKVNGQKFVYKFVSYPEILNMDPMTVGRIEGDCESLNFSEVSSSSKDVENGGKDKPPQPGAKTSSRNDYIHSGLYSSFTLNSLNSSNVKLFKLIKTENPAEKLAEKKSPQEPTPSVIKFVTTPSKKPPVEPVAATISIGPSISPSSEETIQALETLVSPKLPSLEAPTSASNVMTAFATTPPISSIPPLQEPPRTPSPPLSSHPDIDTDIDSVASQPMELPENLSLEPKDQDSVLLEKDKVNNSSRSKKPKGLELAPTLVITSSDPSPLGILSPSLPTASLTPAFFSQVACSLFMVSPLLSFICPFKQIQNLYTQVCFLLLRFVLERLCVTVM
As to conditions: protein: recombinant; tags: N-terminal GST; dsDNA, one strand shown. The gist of the method:
as §1

In the next experiment the target is T4, ETV2 (Homo sapiens, UniProt O00321 1-342).
T4 sequence: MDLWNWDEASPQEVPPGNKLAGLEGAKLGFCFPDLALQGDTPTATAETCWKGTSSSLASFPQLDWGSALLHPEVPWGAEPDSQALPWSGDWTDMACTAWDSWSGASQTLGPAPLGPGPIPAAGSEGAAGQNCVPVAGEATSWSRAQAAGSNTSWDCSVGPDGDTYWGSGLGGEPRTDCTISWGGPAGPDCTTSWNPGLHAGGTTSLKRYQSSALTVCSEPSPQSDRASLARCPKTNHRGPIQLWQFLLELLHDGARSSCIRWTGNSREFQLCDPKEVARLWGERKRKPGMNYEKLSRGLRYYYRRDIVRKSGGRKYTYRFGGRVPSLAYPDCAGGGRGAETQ
The note with it: protein: recombinant; tags: N-terminal GST; dsDNA, one strand shown. In a few lines:
as §1

In another experiment the target is T5, ELF3 (Homo sapiens, UniProt P78545 1-371).
T5 sequence: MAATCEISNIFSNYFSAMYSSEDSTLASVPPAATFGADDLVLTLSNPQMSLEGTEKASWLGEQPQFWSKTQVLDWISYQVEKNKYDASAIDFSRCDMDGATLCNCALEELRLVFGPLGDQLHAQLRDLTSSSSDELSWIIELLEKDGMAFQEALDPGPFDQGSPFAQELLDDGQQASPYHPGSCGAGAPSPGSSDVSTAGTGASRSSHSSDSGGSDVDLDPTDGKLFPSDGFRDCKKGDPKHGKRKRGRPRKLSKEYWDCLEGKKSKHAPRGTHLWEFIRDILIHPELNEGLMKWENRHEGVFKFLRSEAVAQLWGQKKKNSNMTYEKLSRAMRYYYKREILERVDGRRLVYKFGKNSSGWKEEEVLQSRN
As to conditions: protein: recombinant; tags: N-terminal GST; dsDNA, one strand shown. The gist of the method:
as §1

The next experiment concerns the target CRX (Homo sapiens, UniProt O43186 1-299). The note with it: protein: recombinant; tags: N-terminal GST; dsDNA, one strand shown. The gist of the method: as §1
The next experiment has as its target ETV1 (Homo sapiens, UniProt P50549 1-477). The note with it: protein: recombinant; tags: N-terminal GST; dsDNA, one strand shown. The gist of the method:
as §1

The target of a further experiment is T6, ERF (Homo sapiens, UniProt P50548 1-548).
T6 sequence: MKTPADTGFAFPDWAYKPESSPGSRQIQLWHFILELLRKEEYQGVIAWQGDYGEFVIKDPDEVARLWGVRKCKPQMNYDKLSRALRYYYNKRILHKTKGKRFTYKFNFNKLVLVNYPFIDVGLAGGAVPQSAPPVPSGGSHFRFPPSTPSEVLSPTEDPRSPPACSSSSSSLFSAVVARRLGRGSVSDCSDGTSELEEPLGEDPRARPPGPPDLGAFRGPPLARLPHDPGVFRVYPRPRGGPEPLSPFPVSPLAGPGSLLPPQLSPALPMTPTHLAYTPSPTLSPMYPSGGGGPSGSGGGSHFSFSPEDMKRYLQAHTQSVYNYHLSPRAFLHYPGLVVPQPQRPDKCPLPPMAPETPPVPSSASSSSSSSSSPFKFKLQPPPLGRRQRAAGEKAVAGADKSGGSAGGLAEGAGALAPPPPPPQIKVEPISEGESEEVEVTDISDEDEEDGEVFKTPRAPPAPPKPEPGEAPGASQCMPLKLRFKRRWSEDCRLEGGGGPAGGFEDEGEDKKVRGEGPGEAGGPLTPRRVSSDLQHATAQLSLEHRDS
As to conditions: protein: recombinant; tags: N-terminal GST; dsDNA, one strand shown. In a few lines:
as §1

The next experiment deals with T7, ETV3L (Homo sapiens, UniProt Q6ZN32 1-361).
T7 sequence: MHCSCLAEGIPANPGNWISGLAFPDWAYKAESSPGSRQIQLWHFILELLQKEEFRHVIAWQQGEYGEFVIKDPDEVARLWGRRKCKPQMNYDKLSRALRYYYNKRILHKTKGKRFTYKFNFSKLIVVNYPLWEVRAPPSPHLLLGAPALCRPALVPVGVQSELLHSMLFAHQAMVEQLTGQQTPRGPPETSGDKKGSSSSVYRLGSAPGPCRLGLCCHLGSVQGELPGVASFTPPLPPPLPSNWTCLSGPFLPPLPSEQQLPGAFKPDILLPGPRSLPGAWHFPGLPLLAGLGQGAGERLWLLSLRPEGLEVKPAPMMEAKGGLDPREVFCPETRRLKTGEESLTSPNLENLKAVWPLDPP
The note with it: protein: recombinant; tags: N-terminal GST; dsDNA, one strand shown. The gist of the method:
as §1

A further experiment deals with T8, ETS2 (Homo sapiens, UniProt P15036 1-469).
T8 sequence: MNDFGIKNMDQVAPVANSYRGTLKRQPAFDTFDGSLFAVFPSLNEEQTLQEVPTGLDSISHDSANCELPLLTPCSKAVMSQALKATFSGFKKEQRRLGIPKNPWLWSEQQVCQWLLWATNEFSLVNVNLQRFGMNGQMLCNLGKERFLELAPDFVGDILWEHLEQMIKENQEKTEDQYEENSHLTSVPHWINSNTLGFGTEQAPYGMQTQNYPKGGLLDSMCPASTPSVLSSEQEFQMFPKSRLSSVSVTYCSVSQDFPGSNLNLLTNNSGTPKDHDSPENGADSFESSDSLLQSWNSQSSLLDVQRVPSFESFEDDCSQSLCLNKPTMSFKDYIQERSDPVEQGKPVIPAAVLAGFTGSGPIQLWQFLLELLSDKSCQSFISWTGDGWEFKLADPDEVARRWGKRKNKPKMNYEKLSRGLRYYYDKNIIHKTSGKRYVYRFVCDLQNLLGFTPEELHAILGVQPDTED
As to conditions: protein: recombinant; tags: N-terminal GST; dsDNA, one strand shown. The gist of the method: as §1

A further experiment addresses T9, SPDEF (Homo sapiens, UniProt O95238 1-335).
T9 sequence: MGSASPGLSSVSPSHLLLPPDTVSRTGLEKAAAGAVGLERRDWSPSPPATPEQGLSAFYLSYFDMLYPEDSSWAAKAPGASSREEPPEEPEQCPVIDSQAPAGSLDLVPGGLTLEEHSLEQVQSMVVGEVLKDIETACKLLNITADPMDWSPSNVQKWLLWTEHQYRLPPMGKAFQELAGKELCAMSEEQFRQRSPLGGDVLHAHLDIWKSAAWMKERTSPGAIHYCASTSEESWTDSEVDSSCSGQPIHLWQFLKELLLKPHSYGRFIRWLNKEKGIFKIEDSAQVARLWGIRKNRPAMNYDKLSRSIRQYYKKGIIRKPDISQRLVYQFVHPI
As to conditions: protein: recombinant; tags: N-terminal GST; dsDNA, one strand shown. In a few lines: as §1

The target in another experiment is T10, ETV7 (Homo sapiens, UniProt Q9Y603 1-341).
T10 sequence: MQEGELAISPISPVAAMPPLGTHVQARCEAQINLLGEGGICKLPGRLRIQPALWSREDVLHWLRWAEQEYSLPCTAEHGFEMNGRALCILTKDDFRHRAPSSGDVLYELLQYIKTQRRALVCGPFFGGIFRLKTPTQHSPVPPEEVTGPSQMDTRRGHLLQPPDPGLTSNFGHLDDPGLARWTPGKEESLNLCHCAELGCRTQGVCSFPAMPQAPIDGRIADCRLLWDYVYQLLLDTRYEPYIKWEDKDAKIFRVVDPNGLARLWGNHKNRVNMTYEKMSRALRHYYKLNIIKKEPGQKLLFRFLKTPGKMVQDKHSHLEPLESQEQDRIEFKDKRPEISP
The note with it: protein: recombinant; tags: N-terminal GST; dsDNA, one strand shown. The gist of the method:
as §1

The target of another experiment is T11, ELF5 (Homo sapiens, UniProt Q9UKW6-2 1-255).
T11 sequence: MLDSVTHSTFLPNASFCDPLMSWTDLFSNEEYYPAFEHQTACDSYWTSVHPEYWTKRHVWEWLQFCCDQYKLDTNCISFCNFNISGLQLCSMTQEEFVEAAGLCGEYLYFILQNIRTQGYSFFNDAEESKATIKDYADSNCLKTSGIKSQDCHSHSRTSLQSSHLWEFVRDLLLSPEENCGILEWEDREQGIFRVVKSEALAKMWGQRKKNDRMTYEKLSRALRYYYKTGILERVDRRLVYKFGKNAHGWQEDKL
As to conditions: protein: recombinant; tags: N-terminal GST; dsDNA, one strand shown. In a few lines:
as §1

The next experiment has as its target T12, ETV3 (Homo sapiens, UniProt P41162-2 1-143).
T12 sequence: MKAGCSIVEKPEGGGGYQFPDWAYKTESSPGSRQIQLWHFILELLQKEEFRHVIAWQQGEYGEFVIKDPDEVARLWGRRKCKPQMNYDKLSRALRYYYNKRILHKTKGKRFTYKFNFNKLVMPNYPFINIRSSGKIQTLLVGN
As to conditions: protein: recombinant; tags: N-terminal GST; dsDNA, one strand shown. The gist of the method: as §1

Another experiment addresses ETV6 (Homo sapiens, UniProt P41212 1-452). The note with it: protein: recombinant; tags: N-terminal GST; dsDNA, one strand shown. In a few lines: as §1

This passage reports binding signal results from publication PMC7862700, “An all-to-all approach to the identification of sequence-specific readers for epigenetic DNA modifications on cytosine”.

Sequence of HSF1 (Q00613 whole entry): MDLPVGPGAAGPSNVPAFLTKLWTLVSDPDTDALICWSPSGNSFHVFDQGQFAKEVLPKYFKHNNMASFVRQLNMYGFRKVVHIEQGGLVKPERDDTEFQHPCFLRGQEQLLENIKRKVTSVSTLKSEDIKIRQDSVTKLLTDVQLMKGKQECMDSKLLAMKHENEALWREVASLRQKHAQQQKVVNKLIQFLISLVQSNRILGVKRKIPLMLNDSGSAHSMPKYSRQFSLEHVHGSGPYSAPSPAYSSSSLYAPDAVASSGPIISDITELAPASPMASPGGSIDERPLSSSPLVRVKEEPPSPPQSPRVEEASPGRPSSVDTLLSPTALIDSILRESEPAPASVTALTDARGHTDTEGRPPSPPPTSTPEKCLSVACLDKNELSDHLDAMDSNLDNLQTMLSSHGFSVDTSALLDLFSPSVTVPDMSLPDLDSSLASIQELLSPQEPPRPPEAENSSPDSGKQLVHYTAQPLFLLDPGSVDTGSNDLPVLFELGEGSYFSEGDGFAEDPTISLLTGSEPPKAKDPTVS
Sequence of ETV6 (P41212 whole entry): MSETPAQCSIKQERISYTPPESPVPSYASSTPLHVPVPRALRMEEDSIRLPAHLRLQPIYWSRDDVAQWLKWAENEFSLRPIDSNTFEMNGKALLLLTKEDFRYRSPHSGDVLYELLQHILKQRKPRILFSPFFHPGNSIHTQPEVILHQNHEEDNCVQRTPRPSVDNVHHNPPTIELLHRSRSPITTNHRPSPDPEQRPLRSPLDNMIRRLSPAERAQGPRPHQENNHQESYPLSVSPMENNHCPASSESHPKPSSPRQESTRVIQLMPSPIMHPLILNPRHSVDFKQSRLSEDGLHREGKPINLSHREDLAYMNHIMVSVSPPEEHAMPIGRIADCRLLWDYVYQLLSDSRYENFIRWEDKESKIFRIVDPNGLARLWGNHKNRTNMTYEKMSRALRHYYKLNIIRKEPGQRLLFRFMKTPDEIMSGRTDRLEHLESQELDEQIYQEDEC
Sequence of ETV1 (P50549 whole entry): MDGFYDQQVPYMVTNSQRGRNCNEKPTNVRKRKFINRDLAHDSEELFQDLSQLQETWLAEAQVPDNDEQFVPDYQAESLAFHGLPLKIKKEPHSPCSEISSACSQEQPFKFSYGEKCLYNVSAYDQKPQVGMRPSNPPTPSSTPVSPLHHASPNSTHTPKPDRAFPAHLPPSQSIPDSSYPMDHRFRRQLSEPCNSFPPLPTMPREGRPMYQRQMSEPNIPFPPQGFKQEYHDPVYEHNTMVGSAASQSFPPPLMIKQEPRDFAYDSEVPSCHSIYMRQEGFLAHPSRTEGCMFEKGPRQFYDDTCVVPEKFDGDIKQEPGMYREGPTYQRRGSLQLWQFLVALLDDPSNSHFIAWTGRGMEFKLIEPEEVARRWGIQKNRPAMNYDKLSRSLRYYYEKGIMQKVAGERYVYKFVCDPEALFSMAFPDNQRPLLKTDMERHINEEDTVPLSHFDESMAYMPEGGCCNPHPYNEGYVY
Sequence of CRX (O43186 whole entry): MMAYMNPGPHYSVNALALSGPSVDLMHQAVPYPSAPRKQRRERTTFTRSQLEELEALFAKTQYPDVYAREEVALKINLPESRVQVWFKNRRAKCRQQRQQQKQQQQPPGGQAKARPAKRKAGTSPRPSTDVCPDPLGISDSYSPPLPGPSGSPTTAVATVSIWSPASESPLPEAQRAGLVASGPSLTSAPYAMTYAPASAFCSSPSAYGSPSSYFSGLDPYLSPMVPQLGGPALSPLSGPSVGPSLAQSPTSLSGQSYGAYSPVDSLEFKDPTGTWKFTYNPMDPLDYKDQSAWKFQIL

Regarding TCCACA, the binding signal was 1.21 fold enrichment (6-mer frequency, TF over GST control) with FEV; 1.25 fold enrichment (6-mer frequency, TF over GST control) with ETV5; 1.36 fold enrichment (6-mer frequency, TF over GST control) with HSF1; 1.31 fold enrichment (6-mer frequency, TF over GST control) with SPIC; 1.27 fold enrichment (6-mer frequency, TF over GST control) with ELF4; 1.25 fold enrichment (6-mer frequency, TF over GST control) with ELK4. For the same sequence, the binding signal in the experiment with ETV2 is 1.17 fold enrichment (6-mer frequency, TF over GST control); with ELF3, 1.22 fold enrichment (6-mer frequency, TF over GST control); with CRX it was 1.1 fold enrichment (6-mer frequency, TF over GST control); with ETV1 it was 1.15 fold enrichment (6-mer frequency, TF over GST control); with ERF, 1.31 fold enrichment (6-mer frequency, TF over GST control); in the experiment with ETV3L, 1.24 fold enrichment (6-mer frequency, TF over GST control). The binding signal with ETS2 is 1.29 fold enrichment (6-mer frequency, TF over GST control); with SPDEF it was 1.25 fold enrichment (6-mer frequency, TF over GST control); with ETV7 it was 1.17 fold enrichment (6-mer frequency, TF over GST control); with ELF5, 1.13 fold enrichment (6-mer frequency, TF over GST control); in the experiment with ETV3, 1.2 fold enrichment (6-mer frequency, TF over GST control); in the experiment with ETV6, 1.25 fold enrichment (6-mer frequency, TF over GST control).
